# Vif-APOBEC3G blk = Vif-A3G binding inhibition; Q9HC16; HeLa A3G-eYFP + Vif (tagged APOBEC3G with the HIV-1 protein that degrades it), YFP fluorescence, overnight; Potency, µM (series often up to 46.1 µM), usual class: inhibitors; 410,000 tested, 0.076% active; AID 602310; note: nearly all actives have a fitted effect of over 60% in size
# Target sequence (Q9HC16 whole entry, looked up): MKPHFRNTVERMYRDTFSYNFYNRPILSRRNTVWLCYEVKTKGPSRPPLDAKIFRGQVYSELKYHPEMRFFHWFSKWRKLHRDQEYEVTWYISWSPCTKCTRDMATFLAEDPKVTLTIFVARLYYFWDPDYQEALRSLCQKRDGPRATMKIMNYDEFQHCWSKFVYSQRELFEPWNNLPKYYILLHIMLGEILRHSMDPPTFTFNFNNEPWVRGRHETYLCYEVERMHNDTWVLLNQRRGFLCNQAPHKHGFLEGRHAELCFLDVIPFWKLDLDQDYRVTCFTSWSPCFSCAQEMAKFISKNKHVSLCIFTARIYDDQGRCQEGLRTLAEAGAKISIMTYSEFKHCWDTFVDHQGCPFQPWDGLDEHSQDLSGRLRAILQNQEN
#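 HeLa cells stably expressing Vif and C-terminally eYFP-tagged A3G, seeded overnight at 37 deg C, then exposed to compound by pintool overnight at 37 deg C. Rise in yellow fluorescence (Ex 488/Em 500-530, Acumen) marks blocked Vif-driven A3G degradation.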
# Vif-APOBEC3F blk = inhibitors of Vif-A3F interaction | HeLa A3F-eYFP + Vif (tagged APOBEC3F with the HIV-1 protein that degrades it), YFP fluorescence increase | Potency, µM (titrated, usually from 46.1 µM) | 390,000 tested, 0.2% active | AID 602313; note: nearly all actives have a fitted effect of over 65% in size
#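 HeLa cells stably expressing A3F-eYFP plus Vif, plated and incubated overnight at 37 deg C, then exposed to compounds overnight at 37 deg C. Blocked degradation read as raised yellow fluorescence (Ex 488/Em 500-530).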
# Epigenetic reg = epigenetic control regulation, reporter derepression | murine LDR cells, GFP reporter derepression, 30 h | Potency, µM (titrated, usually from 53.9 µM), usual class: activators | 280,000 tested, 0.2% active | AID 1865; note: nearly all actives have a fitted effect of over 60% in size
#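 Murine LDR cells bearing a silenced CMV-driven GFP reporter were exposed to compound for 30 h at 37 C. After PBS washes, GFP-positive cells (20-120 um objects) counted by laser-scanning microplate cytometry.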
# PINK1 expr mod = PINK1 expression modulation. Potency, µM (series often up to 76.6 µM), actives largely listed as activators. AID 624263. PINK1 immunofluorescence, high-content cytometry, 24 h. 410,000 tested, 0.2% active; active = well fitted activation curve with a large enough effect; inconclusive = small, poorly fitted or top-dose-only effect; cell line not stated here; note: nearly all actives have a fitted effect of over 65% in size
#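 Stable cell line, 250 cells/well, 12 h attachment; compounds pinned at 5 concentrations, 24 h; CCCP control. Fixed with nuclear dye, primary antibodies 12 h at 10 degrees C, secondary plus cell stain; laser-scanning cytometer read.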
# Hits are given with their value; - = inactive; ? = inconclusive; . = not tested or not shown. The list is not random: actives were taken first. Their share in the collection is about 0.52%. Unless noted, calls come from the whole dose curve; as a rule, active = well fitted curve in the direction sought with a large enough effect; inconclusive = small, poorly fitted or top-dose-only effect, or another doubt; inactive = no such curve, though single readings can be large; an effect the other way counts as inactive or inconclusive.
SMILES,Vif-APOBEC3G blk,Vif-APOBEC3F blk,Epigenetic reg,PINK1 expr mod
CC(C)(C)Nc1nc2cc([N+](=O)[O-])ccc2o1,-,-,-,-
O=C(C[n+]1cc(Br)cc2ccccc21)c1ccccc1,?,?,.,40µM
O=C(c1ccc2c(c1)CCN2S(=O)(=O)c1ccccc1)N1CCN(c2cccc(Cl)c2)CC1,-,-,-,-
Clc1ccc(C2=C3CCCCn4c(-c5ccccc5)c[n+](c43)C2)cc1,-,-,-,16µM
COc1ccc2c(/C=C/c3cc[n+](C)cc3)c[nH]c2c1,?,13µM,.,?
Cc1cc(NC(=O)N2CC=C(c3c[nH]c4ccccc34)CC2)ccc1Br,?,22µM,?,-
COc1ccccc1C1CN(Cc2c(C)nc3sccn23)Cc2ccccc2O1 (stereo unspecified),.,.,.,-
Cc1nc2cc(OC3(C)CCN(Cc4ccc(OC(F)(F)F)cc4)C3)ccc2s1 (stereo unspecified),-,.,.,45µM
Cc1cc(Nc2ccccc2F)n2nc(-c3ccccc3)nc2n1,-,-,-,-
N#Cc1ccc(/C=C\c2nccc3c2[nH]c2ccccc23)cc1,12.6µM,?,?,?
COCC1CCCN(Cc2ccc3c(c2)CN(C(=O)c2sc(C)nc2C)CCO3)C1 (stereo unspecified),.,.,.,-
Fc1ccccc1NC(=S)NNc1ncc(C(F)(F)F)cc1Cl,-,-,-,15.8µM
CCN(CC(=O)NCc1ccc(F)cc1)C(=O)/C=C/c1ccc(OC)cc1,-,-,.,-
CC(C)CN1C(=O)/C(=C/c2c(N3CCc4ccccc4C3)nc3ccccn3c2=O)SC1=S,.,.,4.5µM,.
CCOC(=O)N1CCN(C(=O)c2ccc(Cn3c(=S)[nH]c4ccc(Br)cc4c3=O)cc2)CC1,-,-,.,25µM
O=[N+]([O-])c1ccc(N/N=C/C=C/c2ccco2)cc1,?,11µM,.,-
COc1cc(OC)c(NC(=O)N2CC=C(c3c[nH]c4ccccc34)CC2)cc1Cl,?,?,?,-
Fc1ccc(COc2ccc3ccccc3c2CNc2nn[nH]n2)cc1,13µM,-,-,-
CCn1ncc(C2=NOC(C(=O)NCc3ccccc3)C2)c1C (stereo unspecified),?,-,-,13µM
CC(C)N1CCc2c(sc(N)c2C#N)C1,-,-,-,2.8µM
C=CCN1C(=O)/C(=C2/Sc3ccc(OC)cc3N2C)SC1=Nc1ccccc1,-,-,?,-
Cc1ccc(C(=O)Nc2cccc(-c3nc(CNC(=O)c4ccc(F)cc4Cl)c(C)o3)c2)s1,.,.,.,-
CN(C)C=Nc1c(Br)cc(Br)c2nonc12,?,11µM,?,11µM
COc1cccc(CNC(=O)c2c(OC)cc(=O)n3c2CCN(C(=O)c2ccc(C)nc2)CC3)c1,.,.,.,-
CC[N+](C)(C)c1ccc(/C=C/c2ccc3ccccc3n2)cc1,-,.,.,5µM
SMILES,Vif-APOBEC3G blk,Vif-APOBEC3F blk,Epigenetic reg,PINK1 expr mod
O=C(/C=C/c1ccncc1)c1cc(Cl)ccc1O,?,25µM,-,-
Oc1ccccc1C=NNC(=S)Nc1ccc(F)cc1,-,-,.,-
CC(=O)Nc1ccc(S(=O)(=O)Nc2nc3ccccc3nc2Nc2ccc3ccccc3c2)cc1,-,?,-,-
Cc1cccc(CNc2ncnc3ccc(-c4ccc5c(c4)OCCO5)cc23)c1,-,-,.,22µM
CC(=O)Oc1ccc(N2C(=O)c3cccc4c([N+](=O)[O-])ccc(c34)C2=O)cc1,?,22µM,.,-
Cc1cccnc1-c1cccc2c1OC(CNC(=O)C(=O)c1ccccc1)C2 (stereo unspecified),.,.,.,-
COc1cc(=O)n2c(c1C(=O)N(C)Cc1ccsc1)CCN(Cc1cnn(C)c1C)CC2,.,.,.,-
CCOC(=O)c1cnc(-n2nc(C)cc2C)nc1NNc1nc(-c2ccccc2)cc(-c2ccccc2)n1,-,7.1µM,-,?
O=C(/C=C/c1ccccc1)C1C(=O)c2ccccc2C1=O,-,-,-,-
C/C(=N\NC(=S)NCc1ccccc1)c1ccccc1,-,?,-,-
O=C1c2cccc3c([N+](=O)[O-])ccc(c23)C(=O)N1O,11µM,5µM,.,-
O=C(Nc1ncc(S(=O)(=O)c2ccc([N+](=O)[O-])cc2)s1)c1cccnc1,-,-,-,-
CCC(O)CNC(=O)c1cnn(-c2nccc(-c3cc(C)sc3C)n2)c1C1CC1 (stereo unspecified),.,.,.,-

# Source: PubChem
